Among the data in PubChem BioAssay (NCI) are growth values, retold here.

Common to all, as to experiment: NCI-60 one-dose screen, 48 h (100 = growth as untreated, 0 = no growth, -100 = all killed)
Conditions in all cases: 10 µM unless noted

Test [1] relates to NCI-H23 lung.
Test [2] relates to NCI-H226 lung.
The test system of test [3] is NCI-H322M lung.
Test [4] has as its system HOP-62 NSCLC.
The subject of test [5] is NCI-H460 lung.
Test [6] concerns HOP-92 NSCLC.
Test [7] relates to NCI-H522 lung.
The subject of test [8] is A549/ATCC NSCLC.
The subject of test [9] is 786-0 renal.
For test [10], the system named is COLO 205 colon.

Compounds without any hit were thinned out: in the full panel of roughly 83,000, 20% have a hit.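 Single-concentration screen, 48 h exposure, 96-well plates. Endpoint: percent growth. Below 10 = active.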 Unmarked numbers belong to inactive results. The source made the active and inactive calls.

As to `O=C(CN1CCN(c2cc3c(cc2F)c(=O)c(C(=O)O)cn3C2CC2)CC1)Nc1nc(-c2ccc(Cl)cc2)cs1`, the growth in [1] was 16.5%; in test [2] it was 43.3%; in test [3], 28.1%; in [4] it was 25.7%; in test [5], 6.86% (active); in test [6], -5.35% (active). Also, the growth is 6.46% (active) in [7], 11.4% in test [8], 29.1% in [9] and 63.2% in [10].
In the case of `CC(=O)/C(=C/c1cccc(Cl)c1)C(=O)c1ccccc1`, the growth in test [1] was 90.2%; in test [2], 84.1%; in test [3], 100%; in [4], 95.7%; in [5], 102%; in test [6], 88.7%. Moreover, the growth is 56.6% in test [7], 82.6% in test [8], 93.2% in test [9] and 107% in [10].
With `Cn1cc(-c2csc(-c3cn(C)c4ncccc34)n2)c2ccccc21`, the growth in test [1] was 41.8%; in test [2], 74.8%; in test [3], 45.1%; in test [4], 33.8%; in test [5], 11.7%; in test [6], 66.1%. The growth in [7] was -18.8% (active); in [8], 23.8%; in [9] it was 60%; in test [10], -7.52% (active).
On to `C/C(Cc1ccc(Cl)cc1)=C(\c1ccc(OCCN2CCCCCC2)cc1)c1ccc(OC(=O)Cc2ccccc2)cc1`, for which the growth in [1] is 71.3%; in [2] it was 84.1%; in [3] it was 67.3%; in test [4] it was 85.7%; in [5] it was 18.2%; in [6] it was 48.4%. In addition, the growth was 62.9% in test [7], 61.3% in test [8], 65% in test [9] and -45.1% (active) in test [10].
Regarding `COc1ccc(C(=O)/C=C/c2cc3ccccc3[nH]c2=O)cc1`, the growth in test [1] was 11.9%; in [2] it was 64.5%; in [3], 61.5%; in test [4], 29.7%; in test [5], 3.4% (active); in test [6], 34.6%. The growth is -31% (active) in test [7], 42.3% in test [8], 33.5% in [9] and 66.9% in test [10].
`CCCCNC(=O)NS(=O)(=O)c1ccc(N2N=C(c3cc(C)ccc3C)CC2c2cc(OC)c(OC)c(OC)c2)cc1` (stereo not given): the growth in [1] was -26.1% (active); in [2], 75.2%; in [3], 66.7%; in [4], 53.8%; in test [5], 57.5%; in test [6], 62.4%. Moreover, the growth is 53.7% in test [7], 32.6% in [8], 47.9% in [9] and 44.7% in [10].
As to `Oc1ccccc1/C=N/Nc1ccc2ccccc2n1`, the growth in test [1] was 45%; in test [2] it was 83%; in test [3] it was 31.2%; in test [4], 57.3%; in [5], 27.2%; in test [6] it was 70.9%. Also, the growth in test [7] was -9.13% (active); in test [8] it was 44%; in test [9] it was 65.3%; in [10] it was 31.2%.
Regarding `CC[C@H](Nc1cc(C)nc(N)n1)c1nc2cccc(NCc3ccc(C(=O)NO)cc3)c2c(=O)n1-c1ccccc1`, the growth in test [1] is -6.84% (active); in [2], 64.7%; in test [3], 47.7%; in [4], 34.5%; in test [5], 30.1%; in test [6], -3.07% (active). The growth in [7] is -63.7% (active); in test [8], 60.1%; in test [9] it was 44.1%; in test [10] it was -51.8% (active).
Consider `Cc1cc(Cl)ccc1Nc1nc(C(F)(F)F)ccc1C(=O)N/N=C/c1ccc(F)cc1`, for which the growth in [1] was 16.4%; in [2] it was 22.9%; in [3], 9.9% (active); in test [4], 5.92% (active); in test [5], 2.29% (active); in test [6], -18.1% (active). The growth in test [7] was -9.21% (active); in test [8] it was 16.5%; in [9] it was -50.7% (active); in test [10], 13.9%.
`COc1cnc2c(c1)C(=O)c1c-2n(CCCN2CCN(C)CC2)c(=O)c2cc([N+](=O)[O-])ccc12`: the growth in test [1] was -46.4% (active); in test [2], 79.3%; in [3], -56.9% (active); in test [4], -61.3% (active); in test [5], -74.5% (active); in [6], -57.7% (active). Also, the growth in [7] is -37.6% (active); in [8] it was -78.9% (active); in test [9], -87.1% (active); in test [10], -5.87% (active).
For the compound `COc1ccc(/C=C2\N=C3SC=C(N)N3C2=O)cc1`, the growth in [1] is 23.6%; in [2] it was 51.6%; in test [3] it was 46.6%; in [4] it was 40.2%; in test [5] it was 17.3%; in [6] it was -8.02% (active). For the same compound, the growth was -54.5% (active) in test [7], 32.8% in test [8], 33.2% in test [9] and 12.5% in [10].
`Cc1noc(C)c1-c1cc(O)cc(C(O)c2ccccc2)c1` (stereo not given): the growth in test [1] is 68.1%; in test [2], 65.5%; in test [3] it was 47.6%; in test [4], 47.2%; in test [5], 67.2%; in [6], 25.6%. In addition, the growth in test [7] was 22.1%; in test [8], 55.4%; in [9], 54.8%; in [10] it was 37.1%.
Regarding `COc1c(Cl)cc(Cl)cc1Cl`, the growth was 108% in [1]; 110% in [2]; 129% in test [3]; 97.5% in test [4]; 97.8% in test [5]; 116% in test [6]. For the same compound, the growth was 103% in test [7], 116% in test [8], 112% in [9] and 116% in test [10].
